# SKKanGAS inh – blocks kanamycin growth of S. pyogenes SKKanGAS strain | BacTiter-Glo, 6 h | inhibition, % at 7.5 µM | 300,000 tested, 1.3% active | AID 1662;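 active = mean replicate score, as percent of positive control median, at least 50; inconclusive = mean below 50 but one replicate at or above 50; inactive = mean and every replicate below 50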;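 note: strain carries kanamycin resistance gene driven by streptokinase promoter and grows in 40 µg/ml kanamycin; loss of luminescence reflects streptokinase promoter inhibition or plain growth inhibition; 0% = median of DMSO wells and 100% = positive control at its reference dose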
# Calb FLC – affects C. albicans growth with fluconazole; C. albicans CaCi-2 (fluconazole-resistant clinical isolate) + fluconazole, Alamar Blue growth, 48 h; growth inhibition, % (concentration not given with the values); 300,000 tested, 0.57% active;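 active = growth inhibition above about 58% in most replicates, limit read from the data, passing the limit was not always enough; inconclusive = exactly half the replicates above a set limit; inactive = most replicates below a set limit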;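 note: all wells also contain fluconazole at 8 µg/ml as a sub-toxic cotreatment; 0% = median of DMSO wells and 100% = median of geldanamycin control wells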
# MPTP block – permeability transition pore inhibition. inhibition, % at 10 µM. 360,000 tested, 1.4% active. isolated mouse mitochondria, Ca2+ swelling absorbance, 30 min. AID 602449;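 active = inhibition of 50% or more, scaled per plate between neutral and stimulator controls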;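 note: 0% = DMSO wells given calcium and 100% = 1 mM EGTA wells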
# Beta apoptosis – blocks beta cell apoptosis; INS-1E cytokine-induced death, ATP luminescence, 48 h; percent of positive-control rescue, neutral wells zero; protection from apoptosis, % (test concentration not listed); 300,000 tested, 0.8% active; AID 435005;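 active = Every replicate reaches about 75%, or at least half do and their mean reaches it too, limit read from the data; inconclusive = At least half of replicates reach the limit but their mean does not; inactive = Under half of replicates reach the limit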;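 note: 0% = cytokine-treated negative control wells and 100% = positive control rescue; higher means more ATP so stronger rescue from cytokine killing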
# Mdm2 MdmX PPI – inhibitors of human Mdm2/MdmX interaction; O15151+Q00987; 330,000 tested, 3% active; AID 485346; SaOS-2 split-luciferase Mdm2/MdmX complementation, luminescence; inhibition, % at 8 µM;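 active = inhibition of at least 50% at 8 µM in the primary screen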
# Target sequence (O15151 whole entry, looked up): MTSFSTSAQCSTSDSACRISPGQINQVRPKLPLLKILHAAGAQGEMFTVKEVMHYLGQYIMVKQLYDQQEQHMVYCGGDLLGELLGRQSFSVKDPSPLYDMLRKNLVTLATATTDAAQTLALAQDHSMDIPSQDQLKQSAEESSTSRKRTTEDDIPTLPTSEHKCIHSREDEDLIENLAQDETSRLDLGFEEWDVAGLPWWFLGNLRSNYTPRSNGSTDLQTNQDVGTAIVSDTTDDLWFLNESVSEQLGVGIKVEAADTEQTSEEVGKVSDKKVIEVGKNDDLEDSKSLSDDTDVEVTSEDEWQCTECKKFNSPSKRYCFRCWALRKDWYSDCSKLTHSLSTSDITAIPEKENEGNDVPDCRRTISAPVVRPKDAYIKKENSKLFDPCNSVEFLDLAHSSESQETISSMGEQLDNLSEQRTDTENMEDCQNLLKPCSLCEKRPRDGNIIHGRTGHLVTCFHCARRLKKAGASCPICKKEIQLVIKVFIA
# Target sequence (Q00987 whole entry, looked up): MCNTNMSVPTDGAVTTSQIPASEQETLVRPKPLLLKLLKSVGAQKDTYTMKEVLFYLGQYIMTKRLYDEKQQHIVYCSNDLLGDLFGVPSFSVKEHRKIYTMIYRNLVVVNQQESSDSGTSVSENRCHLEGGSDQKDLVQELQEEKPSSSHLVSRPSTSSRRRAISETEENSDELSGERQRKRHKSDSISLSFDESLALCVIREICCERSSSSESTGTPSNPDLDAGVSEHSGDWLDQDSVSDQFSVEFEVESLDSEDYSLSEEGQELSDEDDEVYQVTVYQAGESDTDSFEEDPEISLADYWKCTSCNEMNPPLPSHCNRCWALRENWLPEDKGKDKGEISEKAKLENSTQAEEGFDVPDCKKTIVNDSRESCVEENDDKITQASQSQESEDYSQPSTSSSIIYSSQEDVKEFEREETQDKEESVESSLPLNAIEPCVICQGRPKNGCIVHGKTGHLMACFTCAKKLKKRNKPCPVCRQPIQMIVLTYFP
# CSC inhib – blocks cancer stem cells. cancer stem cell-like cells viability, luminescence. inhibition, % at 7.5 µM. 300,000 tested, 1.1% active. AID 2717; in the data active = inhibition above about 75%; inconclusive = no clear call, values can overlap the other calls; tested in HMLE shEcad cells
# Rh123 counter – Rhodamine 123 counter-screen of mitochondrial pore hits. shares compounds with MPTP block. isolated mitochondria, membrane potential, Rhodamine 123 fluorescence. inhibition, % at 10 µM. 5,000 tested, 78% active. AID 624504; in the data active = inhibition above about 22%;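 note: 0% = DMSO vehicle and 100% = positive control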
# MPTP abs DR – MPTP inhibition, dose response swelling confirmation. shares compounds with MPTP block. isolated mitochondria swelling, absorbance. 780 tested, 58% active. IC50, µM. AID 651561; in the data active = IC50 below about 20 µM
# MPTP counter DR – MPTP inhibitor counter-screen activity, dose response. shares compounds with MPTP block. isolated mitochondria counterscreen, fluorescence read-out. IC50, µM. 780 tested, 49% active. AID 651564; in the data active = IC50 below about 80 µM
# An asterisk follows results filed as active; i = inactive; ? = inconclusive; . = no result shown. Only some compounds are listed: those with a hit (about 5.4% of all), similar ones and a draw of the others.
SMILES,SKKanGAS inh,Calb FLC,MPTP block,Beta apoptosis,Mdm2 MdmX PPI,CSC inhib,Rh123 counter,others
O=C(Nc1ccc([N+](=O)[O-])cc1)Nc1ccc(N2CCOCC2)c2nonc12,9,-5,96*,3,50,-4,58*,
CC(C)c1ccc(-c2cc(C(=O)N3N=C(C(F)F)CC3(O)C(F)F)c3ccccc3n2)cc1 (configuration not stated),90*,3,77*,38,24,112*,97*,
Cc1ccc(NC(=O)COC(=O)COc2ccc(Cl)cc2C)c([N+](=O)[O-])c1,4,21,-2,-8,-2,-4,.,
COc1cc(OC)c2c(-c3cccc(-c4ccc(C(F)(F)F)cc4)c3)cc(=O)oc2c1,.,.,1,.,44,.,.,
Cc1ccc(-n2c(COc3c(C)cccc3C)nnc2SCC(=O)Nc2nccs2)cc1,1,6,-2,-3,-27,-3,.,
O=C(Nc1cccc(S(=O)(=O)Nc2ccc(Cl)cc2)c1)c1ccc(Cl)nc1,15,2,92*,79*,35,19,80*,
Cc1ccc(S(=O)(=O)Nc2nc3cc(C)c(C)cc3[nH]2)cc1,5,-3,0,-14,-5,-12,.,
COc1ccc(NS(=O)(=O)c2cccc(NC(=O)CCS(=O)(=O)c3ccccc3)c2)cc1,-1,7,55*,13,-3,.,16,MPTP abs DR=>100;MPTP counter DR=57*
CCCCCc1c2c(cc(O)c1C(=O)O)OC(=O)c1cc(C(=O)CCCC)c(OC)cc1O2,.,.,95*,.,-6,.,57*,
CN1C(=O)CSc2ccc(NC(=O)NCCC3=CCCCC3)cc21,-2,-6,75*,5,35,13,78*,
CSCC[C@H](NC(=O)c1cccc([N+](=O)[O-])c1C)c1nc2ccccc2[nH]1,-3,-17,2,-9,4,7,.,
COc1ccc(C2NN=C(c3c[nH]c4ccccc34)C2O)cc1 (configuration not stated),42,9,0,4,1,50,.,
Cc1ccc2c(c1)N(CC(=O)N1CCOCC1)C(=O)C(C)O2 (configuration not stated),1,-1,2,-1,-6,18,.,
COc1ccc(-c2csc(/C(C#N)=C\c3cccc([N+](=O)[O-])c3)n2)cc1,-2,-17,.,1,33,0,.,
CC1(C)C2CC=C(/C=N/NC(=O)c3ccccc3O)C1C2 (configuration not stated),-6,?,50*,-10,16,-3,71*,
CCN(CC)C(=O)Nc1cnc2ccccc2c1,1,-6,0,-11,-6,.,.,
CC(CCCC(C)(C)O)NC(=O)c1cc(COc2ccc3ncccc3c2)on1 (configuration not stated),-4,26,92*,88*,16,-6,79*,
CC1(Cc2ccc(C(F)(F)F)o2)C(=O)Nc2ccc(-c3cccc(C(F)(F)F)c3)cc21 (configuration not stated),.,.,2,.,.,.,.,
CN(C1CCCCC1)S(=O)(=O)c1ccc(SCC(=O)C(C)(C)C)nc1,.,.,-1,0,14,51,.,
N#Cc1ccc(-c2nc3ccc(Br)cc3c(=O)n2O)cc1,5,-5,1,8,18,21,.,
N#Cc1ccc2nc3c(nc2c1)CCCC3,4,-4,-1,.,5,.,.,
CCN(CC)CCn1c(=S)[nH]c2cc(C(=O)NCc3ccc(C)cc3)ccc2c1=O,1,-3,0,-8,20,-7,.,
O=[N+]([O-])c1ccc2nc(-c3ccccc3[N+](=O)[O-])[nH]c2c1,-1,33,16,18,9,-8,.,
COc1ccc(CNC2CCCc3ccccc32)cc1OC (configuration not stated),-2,-6,61*,-4,-3,-1,0,MPTP abs DR=i;MPTP counter DR=69*
O=C(C[n+]1cccc(/C=N/O)c1)N(Cc1ccccc1)Cc1ccccc1,-2,-2,10,0,1,5,.,
SMILES,SKKanGAS inh,Calb FLC,MPTP block,Beta apoptosis,Mdm2 MdmX PPI,CSC inhib,Rh123 counter,others
CC(C)c1ccc(NC2CCCN(C(=O)c3ccco3)C2)cc1 (configuration not stated),0,-6,1,7,12,24,.,
COc1cccc(/C=N/Nc2ccc(S(=O)(=O)O)cc2)c1O,5,-6,-1,-6,9,-10,.,
Cc1ccc2c(c1)C1CN(C)CCC1N2C(=O)Nc1ccc(Cl)cc1 (configuration not stated),-5,-11,87*,.,.,.,94*,
CCOc1ccc(-n2c(C)nnc2SCC(=O)N(CC)CC)cc1,3,-9,-3,-4,19,25,.,
Cc1ccc(NS(=O)(=O)c2ccc(Cl)s2)nc1,-3,6,-1,2,6,-2,.,
Cc1ccc(OCCNCC(O)COc2ccccc2)cc1 (configuration not stated),-2,-4,2,-7,25,0,.,
CC(C(=O)NC(C)(C)C)N(C(=O)CS(=O)CC(=O)Nc1ccc(F)cc1)c1ccccc1F (configuration not stated),2,-10,1,-2,3,-4,.,
CCN(CC)C(=O)[C@H]1CC(CC(=O)NCc2cccc(C(F)(F)F)c2)C(=O)N2CCc3c([nH]c4ccccc34)[C@]12C (some centres not stated),.,.,61*,-2,33,.,-1,MPTP abs DR=>100;MPTP counter DR=63*
CCNC(=S)N/N=C/c1cc(C)ccc1C,-1,21,-3,-5,-3,.,.,
CCN(CC)S(=O)(=O)c1cccc(NC(=O)COc2ccc(Cl)cc2Br)c1,-3,-7,36,1,-8,-5,.,
CC(C)c1ccccc1NC(=O)Cn1c(/C=C/c2ccccc2)nc2ccccc21,-1,7,.,68,16,30,.,
Cc1cccc(Nc2c3c(nc4ccccc24)CCC3)c1,13,?,78*,34,27,39,74*,
CCOC(=O)c1cc(-c2ccccc2)sc1NC(=O)C(C)OC(=O)c1cccnc1OCC (configuration not stated),-2,0,68*,-7,-3,.,-1,MPTP abs DR=>100;MPTP counter DR=>80
CCCOc1ccc(C(C(=O)OCCN(CC)CC)c2ccccc2)cc1 (configuration not stated),1,8,82*,2,21,-12,-1,MPTP abs DR=i;MPTP counter DR=73*
CCC(NC(=O)c1ccc2nc(Cc3ccc(OC)cc3)oc2c1)c1ccncc1 (configuration not stated),-2,16,66*,50,9,-7,76*,
c1ccc2c(c1)ncn2CCCCOc1ccc2c(c1)CCC2,0,-14,88*,91*,14,0,96*,
O=C1NC(=S)SC1=Cc1ccccc1Br,.,.,94*,.,.,.,74*,
CN(C)c1ccc(C=c2c3ccccc3n3c2c2c([n+]3C)CCCC2)cc1,.,.,65*,.,.,.,76*,

# Screens deposited in PubChem BioAssay by several laboratories.
